Assays:
Test in all cases: DAPPL (digital affinity profiling via proximity ligation, sequencing); 10 mM Tris-HCl pH 7.5, 50 mM NaCl, 1 mM DTT, 4% glycerol, room temperature, 30 min; GST-TFs on glutathione beads, 16-mer random dsDNA library, 0.1% formaldehyde crosslink after washing; high values mean tight binding
Settings in all cases: protein: recombinant; tags: N-terminal GST; dsDNA, one strand shown
GABPA = target: T1, GABPA (Homo sapiens, UniProt Q06546 1-454)
T1 sequence: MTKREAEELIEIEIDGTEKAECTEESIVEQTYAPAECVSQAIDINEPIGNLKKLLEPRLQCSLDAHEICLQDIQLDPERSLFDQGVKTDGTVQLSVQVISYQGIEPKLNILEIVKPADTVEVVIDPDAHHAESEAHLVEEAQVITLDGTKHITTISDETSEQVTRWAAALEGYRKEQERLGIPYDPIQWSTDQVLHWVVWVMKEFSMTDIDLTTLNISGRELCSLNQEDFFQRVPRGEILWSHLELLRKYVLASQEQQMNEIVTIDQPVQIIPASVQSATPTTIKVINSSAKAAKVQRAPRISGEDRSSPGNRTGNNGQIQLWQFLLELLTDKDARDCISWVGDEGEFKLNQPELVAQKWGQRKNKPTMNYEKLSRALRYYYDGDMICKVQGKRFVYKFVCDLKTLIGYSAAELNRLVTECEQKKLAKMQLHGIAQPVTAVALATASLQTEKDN
Summary of the method: (§1)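 Binding signal is each hexamer's read frequency for a factor divided by its frequency in the tag-only sample. The factors were GST-fused human transcription factors from yeast, captured on glutathione beads, DNA-barcoded and pooled with that sample. Pools were incubated with 200 nmole of a random double-stranded 16-mer DNA library in Tris/NaCl/DTT/glycerol buffer at room temperature for 30 min, then washed, crosslinked with 0.1% formaldehyde, proximity-ligated with BsaI/T4 ligase (1 h, 37 °C), PCR-amplified and sequenced on an Illumina NextSeq500.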

ERG = target: T2, ERG (Homo sapiens, UniProt P11308 1-479)
T2 sequence: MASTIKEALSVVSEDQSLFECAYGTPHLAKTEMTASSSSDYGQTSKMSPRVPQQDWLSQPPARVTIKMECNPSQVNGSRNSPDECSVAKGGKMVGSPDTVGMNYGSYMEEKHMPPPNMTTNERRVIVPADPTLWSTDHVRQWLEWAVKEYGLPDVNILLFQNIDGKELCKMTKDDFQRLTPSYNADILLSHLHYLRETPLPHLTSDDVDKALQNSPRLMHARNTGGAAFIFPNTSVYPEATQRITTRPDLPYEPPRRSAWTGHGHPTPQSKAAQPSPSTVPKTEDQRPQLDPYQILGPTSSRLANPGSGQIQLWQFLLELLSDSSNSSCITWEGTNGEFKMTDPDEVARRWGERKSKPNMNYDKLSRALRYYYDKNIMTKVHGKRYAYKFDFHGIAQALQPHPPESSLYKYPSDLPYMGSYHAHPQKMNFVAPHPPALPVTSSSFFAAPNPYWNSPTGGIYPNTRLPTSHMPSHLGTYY
Summary of the method: as §1

ELF1 = ELF1 (Homo sapiens, UniProt P32519 1-619)
Summary of the method: as §1

EHF = target: T3, EHF (Homo sapiens, UniProt Q9NZC4 1-300)
T3 sequence: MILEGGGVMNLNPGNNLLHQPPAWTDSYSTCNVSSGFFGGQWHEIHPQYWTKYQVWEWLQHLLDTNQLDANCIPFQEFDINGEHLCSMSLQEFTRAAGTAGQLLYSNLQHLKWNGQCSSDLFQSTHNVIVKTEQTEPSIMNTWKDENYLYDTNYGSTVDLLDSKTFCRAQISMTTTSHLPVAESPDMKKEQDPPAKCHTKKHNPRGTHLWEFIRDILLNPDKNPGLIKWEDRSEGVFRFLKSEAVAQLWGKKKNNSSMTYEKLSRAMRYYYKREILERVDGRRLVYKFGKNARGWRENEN
Summary of the method: as §1

SPIB = SPIB (Homo sapiens, UniProt Q01892 1-262)
Summary of the method: as §1

FEV = target: T4, FEV (Homo sapiens, UniProt Q99581 1-238)
T4 sequence: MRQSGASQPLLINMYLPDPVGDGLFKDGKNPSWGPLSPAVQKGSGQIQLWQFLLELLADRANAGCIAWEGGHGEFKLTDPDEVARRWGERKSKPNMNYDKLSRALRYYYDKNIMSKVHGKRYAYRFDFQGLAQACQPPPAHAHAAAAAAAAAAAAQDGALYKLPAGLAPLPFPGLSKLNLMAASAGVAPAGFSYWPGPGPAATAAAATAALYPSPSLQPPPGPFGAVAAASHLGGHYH
Summary of the method: as §1

ETV5 = ETV5 (Homo sapiens, UniProt P41161 1-510)
Summary of the method: as §1

ELF4 = ELF4 (Homo sapiens, UniProt Q99607 1-663)
Summary of the method: as §1

ELK4 = target: T5, ELK4 (Homo sapiens, UniProt P28324-2 1-405)
T5 sequence: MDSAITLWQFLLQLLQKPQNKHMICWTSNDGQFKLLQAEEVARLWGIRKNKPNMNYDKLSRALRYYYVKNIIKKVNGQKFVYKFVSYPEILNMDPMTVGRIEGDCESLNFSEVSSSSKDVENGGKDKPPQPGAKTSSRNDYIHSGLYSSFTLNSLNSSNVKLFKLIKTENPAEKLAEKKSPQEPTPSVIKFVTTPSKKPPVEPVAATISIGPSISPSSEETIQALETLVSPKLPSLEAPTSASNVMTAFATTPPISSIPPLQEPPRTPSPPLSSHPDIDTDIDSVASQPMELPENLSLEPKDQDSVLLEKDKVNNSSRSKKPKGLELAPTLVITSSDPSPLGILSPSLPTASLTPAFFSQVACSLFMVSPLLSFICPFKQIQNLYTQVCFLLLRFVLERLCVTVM
Summary of the method: as §1

ETV2 = target: T6, ETV2 (Homo sapiens, UniProt O00321 1-342)
T6 sequence: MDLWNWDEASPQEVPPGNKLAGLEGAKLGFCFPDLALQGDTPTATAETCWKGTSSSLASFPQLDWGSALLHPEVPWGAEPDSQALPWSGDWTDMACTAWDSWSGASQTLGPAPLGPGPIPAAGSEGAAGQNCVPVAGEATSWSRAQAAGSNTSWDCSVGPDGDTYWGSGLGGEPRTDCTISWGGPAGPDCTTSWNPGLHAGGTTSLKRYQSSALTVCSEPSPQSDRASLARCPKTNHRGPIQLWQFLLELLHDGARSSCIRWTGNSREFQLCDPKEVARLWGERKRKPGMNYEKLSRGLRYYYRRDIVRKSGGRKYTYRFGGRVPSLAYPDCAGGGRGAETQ
Summary of the method: as §1

ELF3 = target: T7, ELF3 (Homo sapiens, UniProt P78545 1-371)
T7 sequence: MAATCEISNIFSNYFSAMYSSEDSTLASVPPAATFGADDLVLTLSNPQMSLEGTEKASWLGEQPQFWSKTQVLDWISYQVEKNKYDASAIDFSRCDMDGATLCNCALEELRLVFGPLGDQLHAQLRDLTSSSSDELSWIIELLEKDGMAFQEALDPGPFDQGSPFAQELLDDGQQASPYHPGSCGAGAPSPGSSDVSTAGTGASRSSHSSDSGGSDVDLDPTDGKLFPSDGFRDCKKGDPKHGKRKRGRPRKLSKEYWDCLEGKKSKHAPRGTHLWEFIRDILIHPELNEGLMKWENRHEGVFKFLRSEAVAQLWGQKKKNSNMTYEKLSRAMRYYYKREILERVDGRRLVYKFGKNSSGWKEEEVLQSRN
Summary of the method: as §1

ETV1 = ETV1 (Homo sapiens, UniProt P50549 1-477)
Summary of the method: as §1

ERF = target: T8, ERF (Homo sapiens, UniProt P50548 1-548)
T8 sequence: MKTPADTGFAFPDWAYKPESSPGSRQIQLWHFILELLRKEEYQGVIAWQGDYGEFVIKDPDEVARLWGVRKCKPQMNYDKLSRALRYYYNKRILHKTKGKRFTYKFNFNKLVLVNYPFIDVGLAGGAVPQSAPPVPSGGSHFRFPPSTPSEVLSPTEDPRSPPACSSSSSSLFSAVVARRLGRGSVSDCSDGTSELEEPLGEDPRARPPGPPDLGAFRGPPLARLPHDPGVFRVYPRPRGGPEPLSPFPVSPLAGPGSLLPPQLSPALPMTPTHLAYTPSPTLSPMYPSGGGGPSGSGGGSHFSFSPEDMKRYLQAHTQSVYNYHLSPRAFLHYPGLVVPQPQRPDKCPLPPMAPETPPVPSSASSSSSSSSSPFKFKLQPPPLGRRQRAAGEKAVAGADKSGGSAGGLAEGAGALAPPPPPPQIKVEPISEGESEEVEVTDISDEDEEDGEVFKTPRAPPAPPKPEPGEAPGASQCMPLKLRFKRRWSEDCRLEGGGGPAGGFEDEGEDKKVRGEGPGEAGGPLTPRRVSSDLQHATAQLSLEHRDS
Summary of the method: as §1

ETV3L = target: T9, ETV3L (Homo sapiens, UniProt Q6ZN32 1-361)
T9 sequence: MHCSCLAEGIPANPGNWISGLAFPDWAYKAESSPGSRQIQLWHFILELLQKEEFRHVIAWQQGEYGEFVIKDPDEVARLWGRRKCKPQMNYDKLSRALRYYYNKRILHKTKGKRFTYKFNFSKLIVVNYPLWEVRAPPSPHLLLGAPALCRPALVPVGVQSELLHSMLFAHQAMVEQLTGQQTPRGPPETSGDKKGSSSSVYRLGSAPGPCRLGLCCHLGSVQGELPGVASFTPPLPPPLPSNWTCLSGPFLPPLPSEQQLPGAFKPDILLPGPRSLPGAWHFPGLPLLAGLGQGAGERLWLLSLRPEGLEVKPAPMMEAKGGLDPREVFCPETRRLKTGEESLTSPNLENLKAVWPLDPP
Summary of the method: as §1

SPDEF = target: T10, SPDEF (Homo sapiens, UniProt O95238 1-335)
T10 sequence: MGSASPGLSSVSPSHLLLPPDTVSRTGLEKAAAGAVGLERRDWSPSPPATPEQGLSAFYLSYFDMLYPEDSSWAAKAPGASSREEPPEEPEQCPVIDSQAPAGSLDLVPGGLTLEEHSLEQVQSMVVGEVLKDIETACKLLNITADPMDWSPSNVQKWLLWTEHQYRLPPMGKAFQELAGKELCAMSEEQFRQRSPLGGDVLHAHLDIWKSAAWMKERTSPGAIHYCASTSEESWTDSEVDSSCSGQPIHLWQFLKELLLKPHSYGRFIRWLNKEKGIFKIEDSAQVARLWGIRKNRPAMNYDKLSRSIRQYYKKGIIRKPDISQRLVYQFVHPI
Summary of the method: as §1

ETV7 = target: T11, ETV7 (Homo sapiens, UniProt Q9Y603 1-341)
T11 sequence: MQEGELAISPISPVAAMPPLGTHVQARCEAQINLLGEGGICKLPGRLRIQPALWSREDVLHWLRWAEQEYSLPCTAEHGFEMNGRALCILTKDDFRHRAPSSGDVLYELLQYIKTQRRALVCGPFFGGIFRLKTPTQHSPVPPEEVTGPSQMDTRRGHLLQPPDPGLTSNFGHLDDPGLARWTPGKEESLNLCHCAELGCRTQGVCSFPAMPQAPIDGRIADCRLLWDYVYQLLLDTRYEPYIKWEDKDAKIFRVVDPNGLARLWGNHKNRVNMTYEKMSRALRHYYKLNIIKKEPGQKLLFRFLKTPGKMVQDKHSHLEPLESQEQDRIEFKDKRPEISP
Summary of the method: as §1

ETV6 = ETV6 (Homo sapiens, UniProt P41212 1-452)
Summary of the method: as §1

Chain of ETV1 (P50549 whole entry): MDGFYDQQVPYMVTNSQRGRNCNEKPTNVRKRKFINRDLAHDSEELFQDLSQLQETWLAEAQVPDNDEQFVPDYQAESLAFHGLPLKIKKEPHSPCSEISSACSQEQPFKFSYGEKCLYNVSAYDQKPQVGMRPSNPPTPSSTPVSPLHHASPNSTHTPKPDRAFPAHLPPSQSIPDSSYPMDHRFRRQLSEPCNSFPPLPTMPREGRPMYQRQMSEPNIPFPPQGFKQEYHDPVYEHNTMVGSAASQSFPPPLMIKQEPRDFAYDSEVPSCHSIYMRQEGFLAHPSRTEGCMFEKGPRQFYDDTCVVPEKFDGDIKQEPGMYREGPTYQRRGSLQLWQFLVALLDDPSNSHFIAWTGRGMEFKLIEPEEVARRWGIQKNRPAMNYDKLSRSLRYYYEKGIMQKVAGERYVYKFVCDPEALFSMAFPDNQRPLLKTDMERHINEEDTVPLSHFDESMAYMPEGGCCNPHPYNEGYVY
Chain of ETV6 (P41212 whole entry): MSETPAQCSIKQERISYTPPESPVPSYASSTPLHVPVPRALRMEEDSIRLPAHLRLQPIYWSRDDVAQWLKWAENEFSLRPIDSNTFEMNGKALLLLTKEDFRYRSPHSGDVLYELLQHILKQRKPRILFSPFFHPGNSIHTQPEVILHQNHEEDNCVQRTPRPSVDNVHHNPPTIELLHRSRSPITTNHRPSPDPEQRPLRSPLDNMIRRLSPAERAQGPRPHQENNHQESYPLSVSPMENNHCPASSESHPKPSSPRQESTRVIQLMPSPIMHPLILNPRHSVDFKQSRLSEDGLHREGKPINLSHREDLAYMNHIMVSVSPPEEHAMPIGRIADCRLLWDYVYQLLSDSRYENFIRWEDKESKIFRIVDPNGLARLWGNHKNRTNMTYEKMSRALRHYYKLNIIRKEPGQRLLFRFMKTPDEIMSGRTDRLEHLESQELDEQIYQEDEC
Chain of ELF1 (P32519 whole entry): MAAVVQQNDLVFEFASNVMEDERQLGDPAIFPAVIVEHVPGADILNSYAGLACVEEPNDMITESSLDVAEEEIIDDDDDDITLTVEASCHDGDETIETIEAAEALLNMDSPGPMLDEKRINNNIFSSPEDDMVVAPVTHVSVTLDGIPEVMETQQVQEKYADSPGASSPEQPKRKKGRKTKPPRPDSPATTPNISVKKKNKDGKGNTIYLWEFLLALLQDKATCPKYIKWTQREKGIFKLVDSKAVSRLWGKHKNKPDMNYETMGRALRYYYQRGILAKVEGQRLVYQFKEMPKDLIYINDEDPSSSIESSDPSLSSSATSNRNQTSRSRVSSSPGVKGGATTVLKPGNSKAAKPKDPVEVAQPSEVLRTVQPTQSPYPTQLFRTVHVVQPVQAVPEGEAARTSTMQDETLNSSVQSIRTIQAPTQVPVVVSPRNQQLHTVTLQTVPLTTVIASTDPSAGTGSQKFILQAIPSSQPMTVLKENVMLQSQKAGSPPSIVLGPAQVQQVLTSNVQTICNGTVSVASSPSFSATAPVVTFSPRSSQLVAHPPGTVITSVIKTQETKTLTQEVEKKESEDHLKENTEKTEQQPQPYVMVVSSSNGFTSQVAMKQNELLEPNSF
Chain of ELF4 (Q99607 whole entry): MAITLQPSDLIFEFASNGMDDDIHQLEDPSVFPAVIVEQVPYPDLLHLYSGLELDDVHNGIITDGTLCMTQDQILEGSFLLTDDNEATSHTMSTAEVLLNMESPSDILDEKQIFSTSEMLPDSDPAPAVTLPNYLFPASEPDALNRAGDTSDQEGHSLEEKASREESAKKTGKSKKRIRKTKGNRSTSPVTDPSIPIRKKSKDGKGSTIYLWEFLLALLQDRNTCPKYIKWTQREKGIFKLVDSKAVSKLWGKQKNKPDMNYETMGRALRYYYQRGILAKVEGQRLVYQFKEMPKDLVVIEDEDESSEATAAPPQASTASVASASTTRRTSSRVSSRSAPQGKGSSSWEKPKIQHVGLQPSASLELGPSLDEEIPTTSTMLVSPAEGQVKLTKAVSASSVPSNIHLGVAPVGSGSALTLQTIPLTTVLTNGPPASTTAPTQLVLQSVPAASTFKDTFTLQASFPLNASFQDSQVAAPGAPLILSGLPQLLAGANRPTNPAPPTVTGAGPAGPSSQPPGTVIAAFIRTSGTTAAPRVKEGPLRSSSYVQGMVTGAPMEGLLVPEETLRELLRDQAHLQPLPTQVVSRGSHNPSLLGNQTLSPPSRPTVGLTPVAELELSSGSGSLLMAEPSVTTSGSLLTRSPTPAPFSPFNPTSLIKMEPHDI
Chain of SPIB (Q01892 whole entry): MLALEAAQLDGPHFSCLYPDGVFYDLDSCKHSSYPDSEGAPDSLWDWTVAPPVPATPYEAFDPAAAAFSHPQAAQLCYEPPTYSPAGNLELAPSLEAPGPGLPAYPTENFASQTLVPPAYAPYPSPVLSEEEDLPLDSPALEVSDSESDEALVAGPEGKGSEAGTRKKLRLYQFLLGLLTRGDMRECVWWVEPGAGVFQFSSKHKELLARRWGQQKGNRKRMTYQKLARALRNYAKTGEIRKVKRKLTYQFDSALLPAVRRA
Chain of ETV5 (P41161 whole entry): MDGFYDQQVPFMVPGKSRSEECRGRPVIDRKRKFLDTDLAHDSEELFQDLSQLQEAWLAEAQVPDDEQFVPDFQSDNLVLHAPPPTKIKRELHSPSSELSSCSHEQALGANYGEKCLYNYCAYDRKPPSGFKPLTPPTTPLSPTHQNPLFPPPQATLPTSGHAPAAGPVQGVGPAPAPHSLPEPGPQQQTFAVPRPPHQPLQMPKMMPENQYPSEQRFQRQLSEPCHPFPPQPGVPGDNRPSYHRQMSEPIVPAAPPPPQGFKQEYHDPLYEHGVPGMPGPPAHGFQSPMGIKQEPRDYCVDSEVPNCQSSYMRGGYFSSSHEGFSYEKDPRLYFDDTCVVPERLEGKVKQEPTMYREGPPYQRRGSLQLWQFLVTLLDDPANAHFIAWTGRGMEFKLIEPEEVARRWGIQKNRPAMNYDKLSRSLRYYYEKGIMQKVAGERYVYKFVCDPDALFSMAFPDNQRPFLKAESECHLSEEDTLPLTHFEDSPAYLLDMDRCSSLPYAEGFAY

For CATAAT, the binding signal (GABPA) was 1.01 fold enrichment (6-mer frequency, TF over GST control), the binding signal (ERG) was 1.1 fold enrichment (6-mer frequency, TF over GST control) and the binding signal (ELF1) was 1.02 fold enrichment (6-mer frequency, TF over GST control). The binding signal (EHF) was 1.13 fold enrichment (6-mer frequency, TF over GST control), the binding signal (SPIB) was 1.04 fold enrichment (6-mer frequency, TF over GST control) and the binding signal (FEV) was 1.01 fold enrichment (6-mer frequency, TF over GST control). For the same sequence, the binding signal (ETV5) was 1.09 fold enrichment (6-mer frequency, TF over GST control), the binding signal (ELF4) was 1.01 fold enrichment (6-mer frequency, TF over GST control) and the binding signal (ELK4) was 1.03 fold enrichment (6-mer frequency, TF over GST control). The binding signal (ETV2) was 1 fold enrichment (6-mer frequency, TF over GST control), the binding signal (ELF3) was 1.01 fold enrichment (6-mer frequency, TF over GST control) and the binding signal (ETV1) was 1.05 fold enrichment (6-mer frequency, TF over GST control). For the same sequence, the binding signal (ERF) was 1.02 fold enrichment (6-mer frequency, TF over GST control), the binding signal (ETV3L) was 1.01 fold enrichment (6-mer frequency, TF over GST control) and the binding signal (SPDEF) was 1 fold enrichment (6-mer frequency, TF over GST control). The binding signal (ETV7) was 1.02 fold enrichment (6-mer frequency, TF over GST control) and the binding signal (ETV6) was 1.07 fold enrichment (6-mer frequency, TF over GST control).

Reference: article PMC7862700, “An all-to-all approach to the identification of sequence-specific readers for epigenetic DNA modifications on cytosine”
